# Among all 330,000 compounds or so, about 980 (0.3%) were called active.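 How the source made its calls: active means percent response vs DMSO below 50%; inconclusive means fewer than 70 events counted for the yeast strain; inactive means the rest.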 What follows is part of a selection rich in actives, with near analogues and random picks from the rest.
# Assay: RPL19A-GFP expression modulators in yeast, primary screen, cell-based, S. cerevisiae, multiplex flow cytometry, MLPCN (AID 2025);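 further: median channel GFP fluorescence of the barcoded RPL19A-GFP strain; ratio of sample median GFP to plate DMSO average so 100% = DMSO; lower means less RPL19A-GFP as with rapamycin TOR inhibition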
# Settings: S. cerevisiae RPL19A-GFP strain, 3 h, at 10 µM, hits give low values
row,SMILES,percent response vs DMSO
1,COc1ccccc1CNC(=O)C1CCN(S(=O)(=O)c2ccc3c(c2)CC(C)N3C(=O)C2CC2)CC1 (stereo unspecified),102% (inactive)
2,CCCCNC(=O)c1cn(CC)c2cc(N3CCN(C(=O)c4ccco4)CC3)c(F)cc2c1=O,95.5% (inactive)
3,COc1ccc(CN2CC(C(=O)NCCN3CCN(c4ccccc4F)CC3)CC2=O)cc1 (stereo unspecified),99.6% (inactive)
4,O=C(c1cc2ccccc2o1)N1CCN(c2cccc(C(F)(F)F)c2)CC1,98.3% (inactive)
5,CC(=O)C12CC(C)=C(C)CC1CC1C3CCC4=CC(=O)CCC4(C)C3CCC12C (stereo unspecified),99.3% (inactive)
6,CC(=O)O[C@]1(C(C)=O)CC[C@H]2[C@@H]3C=C(C)C4=CC(=O)CC[C@]4(C)[C@H]3CC[C@@]21C,33% [may fluoresce violet] (active)
7,O=C(NCc1ccncc1)C1CCN(C(=O)c2cccc(Cl)c2)CC1,42.1% [may fluoresce violet] (active)
8,O=C(c1cccc(Cl)c1)N1CCN(Cc2ccccc2)CC1,103% (inactive)
9,CCCC(=O)N(CCc1ccccc1)Cc1nc2ccccc2c(=O)[nH]1,90.4% (inactive)
10,Cc1ccc(C)c(OCC(=O)N2CCN(C(=O)c3ccco3)CC2)c1,110% (inactive)
11,COc1cc(C(=O)NCCOC(=O)c2cccc(N(C)C)c2)cc(OC)c1OC,101% (inactive)
12,CCc1ccc(-c2cc(C)no2)cc1S(=O)(=O)NCCc1ccc(S(N)(=O)=O)cc1,33.8% [may fluoresce violet] (active)
13,CCOc1ncccc1C(=O)OCC(=O)NC1CC1,99.9% (inactive)
14,O=C(N/N=C/c1ccc(Cl)c(Cl)c1)c1ccc2nc[nH]c2c1,99.3% (inactive)
15,COc1ccc(-c2nnn(Cc3nc(N)nc(N4CCCCC4)n3)n2)cc1,98.7% (inactive)
16,Cc1ccc(-c2csc(NC(=O)Cn3[nH]c(=O)c4ccccc4c3=O)n2)cc1,103% (inactive)
17,C=CCOC(=O)C1=C(C)OC(N)=C(C#N)C1c1ccc(F)cc1 (stereo unspecified),91.2% (inactive)
18,O=C(CN1CCCC1)N1CCN(c2ccccc2)CC1,90.5% (inactive)
19,CC(=O)Nc1ccc(NC(=O)CC2CCCC2)cc1,42.2% [may fluoresce violet] (active)
20,O=C(CC(n1cncn1)C(Cl)(Cl)Cl)c1ccc([N+](=O)[O-])cc1 (stereo unspecified),104% (inactive)
21,CCOc1cc(N2CCOCC2)c(OCC)cc1NC(=O)c1cc(C)nc2ccccc12,101% (inactive)
22,COc1ccc(Cn2c(C)c(C)c(C#N)c2NC(=O)Nc2ccc(F)cc2)cc1,97.2% (inactive)

row,SMILES,percent response vs DMSO
1,CCOc1cc(N2CCOCC2)c(OCC)cc1NC(=O)COc1cccc(Cl)c1,101% (inactive)
2,CCOc1cc(N2CCOCC2)c(OCC)cc1NC(=O)COc1cccc2cccnc12,38.4% [may fluoresce violet] (active)
3,O=C(CC(NS(=O)(=O)c1ccc(Cl)cc1)c1ccco1)NC1CCCC1 (stereo unspecified),96.4% (inactive)
4,CCOC(=O)CNC(=O)/C=C/c1c(Cl)cccc1Cl,94.2% (inactive)
5,COc1ccc(-c2nc3ccccc3n2CCC(C)C)cc1OC,98.3% (inactive)
6,O=C(COc1ccc2c(c1)CCC2)N1CCN(c2ccc(F)cc2)CC1,95.3% (inactive)
7,CCCS(=O)(=O)Nc1ccc(-c2cn3c(n2)SCC3)cc1,40.4% [may fluoresce violet] (active)
8,CCN(CC(=O)NC(=O)NCc1ccccc1)Cc1nc2ccccc2c(=O)[nH]1,102% (inactive)
9,O=C(NNS(=O)(=O)Cc1ccccc1)c1ccc([N+](=O)[O-])cc1,44.4% [may fluoresce violet] (active)
10,COc1ccc(CSc2nnnn2-c2ccc(C(=O)O)cc2)cc1,99.4% (inactive)
11,CCOc1ccc(C(C(=O)NC2CCCC2)N(C(=O)c2snc(C(N)=O)c2N)C2CCCC2)cc1 (stereo unspecified),95.8% (inactive)
12,Cc1ccc(CNC(=O)CCS(=O)(=O)c2ccc3c(c2)CC(C)N3C(=O)C2CC2)o1 (stereo unspecified),17.4% [may fluoresce violet] (active)
13,CNS(=O)(=O)c1cccc(C(=O)NC2CCCc3ccccc32)c1 (stereo unspecified),101% (inactive)
14,O=C(CSc1ncccn1)NCCc1ccccc1,99.8% (inactive)
15,Cc1cccc(NC(=O)c2ccc3nsnc3c2)c1C,103% (inactive)
16,CN(CC(=O)Nc1ccccc1Cl)C(=O)c1ccccc1SCC(=O)N1CCCC1,94.7% (inactive)
17,O=C(CCC(=O)N1CCN(S(=O)(=O)c2ccccc2)CC1)NC1CCCc2ccccc21 (stereo unspecified),101% (inactive)
18,O=C(NCc1ccccc1Cl)C1CCN(S(=O)(=O)c2cccc3nonc23)CC1,49% [may fluoresce violet] (active)
19,O=C(CS(=O)(=O)c1cn(Cc2ccc(Cl)cc2)c2ccccc12)N1CCOCC1,91.2% (inactive)
20,COc1ccc(S(=O)(=O)NC(C)C(=O)NCc2ccncc2)cc1Cl (stereo unspecified),99.9% (inactive)
21,CC(C)c1ccc(C2C(C#N)=C(N)Oc3c2oc(CO)cc3=O)cc1 (stereo unspecified),44% [may fluoresce violet] (active)
22,Cc1ccc(Cn2c(C)c3cnn(CC(=O)NCc4ccccn4)c(=O)c3c2C)cc1,99.3% (inactive)

row,SMILES,percent response vs DMSO
1,CC(C)(C)NC(=O)CN(Cc1cccs1)C(=O)CNS(=O)(=O)c1ccccc1,107% (inactive)
2,Cc1c(NC(=O)c2c([N+](=O)[O-])cnn2C)c(=O)n(-c2ccccc2)n1C,41.5% [may fluoresce violet] (active)
3,Cc1ccccc1-c1cc(C(=O)NCC2CC2)n(CC2CC(c3cccnc3)=NO2)n1 (stereo unspecified),104% (inactive)
4,COC(=O)C1=C(N)Oc2c(oc(CO)cc2=O)C1c1c(F)cccc1Cl (stereo unspecified),103% (inactive)
5,CCOc1ccccc1N1C(=O)CC(Sc2nccc(C)n2)C1=O (stereo unspecified),101% (inactive)
6,Cc1cccc(N2CCN(C(=O)CN(C)S(=O)(=O)c3ccc4c(c3)CCC(=O)N4)CC2)c1C,99.3% (inactive)
7,Cc1cc(C)cc(N(CC(=O)NC2CCCC2)C(=O)CCC(=O)Nc2cc(C)on2)c1,46.1% [may fluoresce violet] (active)
8,Cc1cccn2c(=O)c3cc(C#N)c(=NC(=O)c4cccnc4)n(CC4CCCO4)c3nc12 (stereo unspecified),97.3% (inactive)
9,COc1cccc(CN2CCNC(=O)C2CC(=O)N(C)CCc2ccccn2)c1 (stereo unspecified),102% (inactive)
10,CCOC(=O)c1c(CN2CCOCC2)n(-c2ccccc2)c2ccc(O)cc12,14.2% [may fluoresce violet] (active)
11,Cn1ccs/c1=N\S(=O)(=O)c1ccc(C(C)(C)C)cc1,43.3% [may fluoresce violet] (active)
12,CCCS(=O)(=O)N1CCCC(C(=O)NCCN2CCCCC2C)C1 (stereo unspecified),104% (inactive)
13,CCCC(NC(=O)c1ccco1)c1nc2ccccc2[nH]1 (stereo unspecified),104% (inactive)
14,COc1cc(NC(=O)c2ccc(-c3csc(C)n3)cc2)c(OC)cc1Cl,102% (inactive)
15,CC(C)(C)NC(=O)C(c1ccc(Cl)cc1)N(CCO)C(=O)c1snc(C(N)=O)c1N (stereo unspecified),99.5% (inactive)
16,O=c1c2c(nc3cc(-c4cccc(Cl)c4)[nH]n13)CCCC2,99.2% (inactive)
17,CC(C)COP(=O)(c1ccc(N(C)C)cc1)C(Nc1ccccc1)c1cccnc1 (stereo unspecified),100% (inactive)
18,COc1ccc(CN2CCCC(C(=O)c3ccc(Cl)cc3)C2)cc1Cn1cncn1 (stereo unspecified),105% (inactive)
19,C/C(=N\NS(=O)(=O)c1ccccc1)c1c(O)cc(C)oc1=O,105% (inactive)
20,O=C(COc1cc2oc(=O)c3c(c2cc1Cl)CCC3)NCCCN1CCOCC1,112% (inactive)
21,Cc1ccc(C23CC4CC(CC(C(=O)NCC(=O)O)(C4)C2)C3)cc1,30% [may fluoresce violet] (active)
22,Cc1ccc(OCCCCN2CCCCC2)c(Br)c1,96.8% (inactive)

row,SMILES,percent response vs DMSO
1,CCCCC(CC)CNC(=O)C(=O)C1C(=O)Nc2ccccc21 (stereo unspecified),96.8% (inactive)
2,O=C(CN1C(=O)COc2ccc(Cl)cc21)N1CCOCC1,101% (inactive)
3,Cc1cc(N2CCOCC2)nc2ccc(NC(=S)N3CCN(Cc4ccccc4)CC3)cc12,105% (inactive)
4,Cc1ccc(NC(=O)CCOc2ccccc2)cc1S(=O)(=O)Nc1ccccc1Cl,102% (inactive)
5,Cc1nc2ccccc2c(=O)n1NC(=O)c1ccccc1,100% (inactive)
6,CNC[C@H](CC1CCCCC1)NC[C@H](NCCC1CCCC1)[C@H](C)O,93.9% (inactive)
7,C=CCN(CC=C)S(=O)(=O)c1ccc(C(=O)Nc2nc3c(s2)CCc2ccccc2-3)cc1,103% (inactive)
8,O=C(Nc1ccc(Cl)cc1)Nc1nnc(/C=C/c2ccccc2)s1,97.4% (inactive)
9,COc1ccc2[nH]c(=O)c(C3c4cc(OC)c(OC)cc4CCN3C(=O)c3ccco3)cc2c1 (stereo unspecified),103% (inactive)
10,Cc1cc(NC(=O)COc2ccc([N+](=O)[O-])cc2)no1,105% (inactive)
11,CN(c1cccc(NC(=O)Nc2ccc(Cl)cc2)c1)S(C)(=O)=O,102% (inactive)
12,O=C(COc1ccccc1)Nc1cc2c3c(c1)CC(=O)N3CCC2,101% (inactive)
13,O=C(Cn1ncc2c3ccccc3n(Cc3ccccc3)c2c1=O)NCc1ccccn1,93.6% (inactive)
14,COc1ccc(/C(C)=N/NC(=O)c2ccc3nc[nH]c3c2)cc1,22.1% [may fluoresce violet] (active)
15,CC1(C)OC(=O)N2CCc3ccccc3C21C (stereo unspecified),99% (inactive)
16,Nc1c(-c2ccccc2)nnn1Cc1ccccc1,93.1% (inactive)
17,CCCN1CCN(C(=O)CCCNC(=O)c2ccc(Cl)cc2)CC1,98.3% (inactive)
18,Cc1cccc(OCC(=O)NC2CC(C)(C)NC(C)(C)C2)c1,98.6% (inactive)
19,O=C(CCC(=O)c1ccccc1)NCc1cccc(C(F)(F)F)c1,98.9% (inactive)
20,Cc1c(C#N)c(NC(=O)c2ccccc2)n(Cc2ccccc2)c1C,92.3% (inactive)

# From PubChem BioAssay AID2025 (NMMLSC, 2009)
